Screens deposited in PubChem BioAssay by National Center for Advancing Translational Sciences (NCATS).
Lassa entry inh: blocks Lassa virus binding to or entry into cells | Lassa virus pseudotype entry inhibition, cell reporter | Potency, µM (series often up to 37.9 µM), without a hit: at the top dose activity change, negative = inhibition, hits mostly inhibitors | AID 540256 | 300,000 compounds, 1.2% hits; calls by dose curve; tested in HEK293 cells; further: potency means the concentration at half of the fitted maximal effect; on the % scale 0 is the no-effect control and ±100 the full control effect; nearly all actives have a fitted effect of over 50% in size
HCV inh: inhibitors of hepatitis C virus infection; 340,000 compounds, 3.4% hits; AID 651820; Potency, µM (titrated, usually from 41.8 µM), without a hit: top-dose activity change, negative = inhibition, hits mostly inhibitors; Huh7.5.1 HCVcc-Cre infection, luciferase reporter, 44 h; active means well fitted inhibition curve with a large enough effect; inconclusive means small, poorly fitted or top-dose-only effect, or another doubt; inactive means no such curve, though single readings can be large or run the other way; further: potency means the concentration at half of the fitted maximal effect; on the % scale 0 is the no-effect control and ±100 the full control effect
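Seed cells (1,000/well) for 4 h; treat with compound and infect with HCVcc-Cre, moi about 0.5. Incubate 44 h, then detect luciferase activity.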
Marburg entry inh: Marburg virus entry inhibition; Marburg virus pseudotyped entry inhibition, cell reporter; Potency, µM (doses to about 37.8 µM), inactives show top-dose activity change, negative = inhibition, actives largely listed as inhibitors; 300,000 compounds, 1.8% hits; calls by dose curve; tested in HEK293 cells; further: potency means the concentration at half of the fitted maximal effect; on the % scale 0 is the no-effect control and ±100 the full control effect
FMDV antiviral: foot and mouth disease virus antiviral activity; Potency, µM (series often up to 57.9 µM), for inactives: at the top dose activity change, negative = inhibition, actives largely listed as inhibitors; 410,000 compounds, 1.2% hits; AID 1159524; FMDV antiviral cell-based qHTS; calls by dose curve; tested in HEK293T cells; further: read-out not given here; potency means the concentration at half of the fitted maximal effect; on the % scale 0 is the no-effect control and ±100 the full control effect; nearly all actives have a fitted effect of over 45% in size
HCMV antiviral: inhibitors of human cytomegalovirus; AID 1259415; activity change, negative = inhibition, % at 57.5 µM; HFF cells, HCMV-luciferase reporter, 72 h; stronger effect = lower value; 410,000 compounds, 4.5% hits; in the data active means activity change below about -60%; inconclusive means no clear call, values can overlap the other calls; inactive means above about -39%; further: on the % scale 0 is the no-effect control and ±100 the full control effect
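Two compound doses tested in HFFs infected with HCMV-luciferase, MOI 1 PFU/cell, 72 h at 37C. Lysate luminescence read with OneGlo; data normalized against buffer-only and 10uM Salinomycin inhibitor controls.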
SARS PLpro yeast: blocks SARS-CoV papain-like protease in a yeast assay; Potency, µM (top dose mostly 32.9 µM), for inactives: at the top dose activity, positive = growth rescue, most hits filed as activators; S. cerevisiae expressing SARS-CoV PLpro, growth rescue; 330,000 compounds, 0.19% hits; calls by dose curve; further: potency means the concentration at half of the fitted maximal effect; 0% is about no effect; nearly all actives have a fitted effect of over 55% in size
Active calls of the source: *; ? = inconclusive; · = no result given; [ ] = remark or other dose. Rows were chosen to be rich in hits. Some 8% of all compounds tested hit in one or more screens of this group.

SMILES | Lassa entry inh | HCV inh | Marburg entry inh | FMDV antiviral | HCMV antiviral | SARS PLpro yeast
O=C(Nc1ccc(S(=O)(=O)N2CCCCC2)cc1)c1ccc(Cl)nc1 | · | ? | · | 40µM* | -75* | 0%
C[C@H](CO)N1C[C@H](C)[C@H](CN(C)C(=O)Nc2cccc(F)c2)OCc2cnnn2CCCC1=O | · | · | · | · | -7 | ·
COc1cc2c(cc1OC)-c1c(OC)c(OC)cc3c1C(C2)N(C)CC3 (stereo not drawn) | · | -32% | · | -14% | 28 | 3%
Nc1nnc(N2CCc3ccccc32)s1 | ? | 4% | -12% | 18% | 28 | -22%
O=C(NNc1ccc([N+](=O)[O-])cc1[N+](=O)[O-])c1ccco1 | ? | -15% | ? | 20µM* | · | 5%
CCCNC(=O)c1cc2c(c(-c3cccc(-c4ccc(F)cc4)c3)n1)[C@H](CCO)N(S(=O)C(C)(C)C)C2 (stereo partly drawn) | · | · | · | -22% | -16 | ·
Cc1cc(CNC(=O)[C@H]2C[C@@H]2[C@H](NP(=O)(c2ccccc2)c2ccccc2)c2ccccc2)nn1C | -7% | 6%[8.37 µM] | -10% | 0% | -91* | 21%
CN(C)c1ccc(/C=N/N(CCC(=O)NC(C)(C)C)C2=NS(=O)(=O)c3ccccc32)cc1 | ? | 3% | -26%[46.1 µM] | -17% | -15 | 0%
C=CCn1c(C)cc(C2=NNC(=NC(C)(C)C)SC2)c1C | ? | ? | ? | ? | -85* | -2%
Cn1cnnc1Sc1ccc(CN2CCOc3ccc(C4=CCCCC4)cc3C2)o1 | · | · | · | -14% | · | ·
CCOc1ccc2nc(N3CCC(C(=O)N4CCN(c5ccccn5)CC4)CC3)sc2c1 | · | 6.3µM* | 6% | 14µM* | · | -11%
CC1=C(C(=O)OCCc2ccccc2)C(c2ccsc2)NC(=O)N1C (stereo not drawn) | ? | -19% | -19% | -20% | -67* | 22%
CC(C)CC1C(=O)N(Cc2cn(Cc3ccco3)nn2)CCS(=O)(=O)N1Cc1ccc(-c2cccc(N(C)C)c2)cc1 (stereo not drawn) | · | · | · | 0% | -101* | ·
O=S(=O)(c1ccccc1OC(F)(F)F)N1CCN(c2ccnc3cc(Cl)ccc23)CC1 | · | ? | · | ? | -35 | -14%
COC(=O)Cc1c(C)c2ccc(OCC(=O)N3CCCC3)c(C)c2oc1=O | 13% | ? | -21% | -22% | 6 | 5%
O=C1CCCC2=C1C(c1ccc(Cl)cc1)C1C(=O)c3ccccc3C1=N2 (stereo not drawn) | -10% | ? | ? | ? | -70* | -7%
CCCc1nc(NCc2ccncc2)c2nnn(Cc3ccccc3F)c2n1 | ? | ? | -19% | ? | -24 | 14%
CCC1(CC)NC(=S)NC1=S | -5% | 15% | 18% | 4% | 13 | ·
CN(C(=O)c1nc(-c2cccc(F)c2)n2c1CCCCC2)c1ccccc1F | 4%[46.1 µM] | · | · | -13% | -62* | ·
COC(=O)C1=C(C)NC(=S)NC1c1ccc(OCC(=O)N2CCCCC2)c(OC)c1 (stereo not drawn) | 2% | 16% | ? | -6% | -63* | -6%
COc1ccc(CCNC(=O)C(=O)NCC(c2ccc3c(c2)OCO3)N2CCOCC2)cc1 (stereo not drawn) | 1%[46.1 µM] | · | · | ? | 10 | ·
CN(c1ccccc1)S(=O)(=O)c1cccc(C(=O)Nc2cccc(C(=O)NC3CC3)c2)c1 | -33% | ? | -29% | ? | -19 | -1%
COc1cc(/C=C2\C(=O)ON=C2c2ccccc2)cc(OC)c1OC | -2% | -12% | -14% | 25µM* | -7 | 1%
CCc1nn2c(=O)cc(COC(=O)Cc3ccccc3)nc2s1 | 14%[46.1 µM] | · | · | -14% | -12 | ·
COc1ccc(N2CCN(c3oc(/C=C/c4cc(OC)c(OC)c(OC)c4)nc3C#N)CC2)cc1 | -17%[46.1 µM] | · | 11%[46.1 µM] | -11% | -35 | ·
SMILES | Lassa entry inh | HCV inh | Marburg entry inh | FMDV antiviral | HCMV antiviral | SARS PLpro yeast
CC(=O)N1CCC2(CCCN(C(c3ccccc3)c3ccccc3)C2)CC1 | · | · | · | -24% | · | ·
COc1cc(/C=N/N=C2/NC(=O)C(Cc3ccc(F)cc3)S2)ccc1O (stereo not drawn) | ? | 2% | ? | 3% | -19 | 0%
CSc1nc(NCC(C)O)c2c3c(sc2n1)CN(C)CC3 (stereo not drawn) | · | -14% | · | -4% | -12 | -1%
CCOc1ccc(Br)cc1S(=O)(=O)N1CCC(C(N)=O)CC1 | 12% | 26% | -4% | 45% | -64* | -6%
Cc1ccc2c(c1)/C(=C/c1ccccc1C)C(=O)N2 | ? | -24% | 11µM* | -22% | 9 | -3%
CCOC(=O)c1ccccc1NC(=O)c1sc2ncn(Cc3cccc(F)c3)c(=O)c2c1C | 12%[46.1 µM] | · | · | -5% | 22 | ·
O=C(NC1CCCC1)c1cccc(S(=O)(=O)N2CCOCC2)c1 | · | -1% | · | 0% | -103* | 2%
COc1cc(=O)n2c(c1C(=O)NC(C)c1ccco1)CCN(Cc1ccccc1Cl)CC2 (stereo not drawn) | · | · | · | -6% | · | ·
CCC1CN(C(=O)Nc2ccc(C)cc2)c2cc(C)ccc2O1 (stereo not drawn) | ? | ? | 11µM* | 9% | -11 | -1%
O/C(=C\c1ccc2ccccc2n1)c1ccc(O)cc1O | ? | -28% | 7.1µM* | -86% | 51 | -2%
CCOC(=O)c1cc(S(=O)(=O)Nc2ccc(OC)c(Cl)c2)[nH]n1 | -6%[46.1 µM] | · | · | 0% | 23 | ·
Cn1c(=O)oc2cc(S(=O)(=O)NCCC(=O)Nc3ccc4c(c3)OCCO4)ccc21 | 26% | 9% | -6% | 0% | 9 | 4%
COc1cc2nc(NCCc3ccccc3)n3nc(-c4cccnc4)nc3c2cc1OC | · | · | 2%[46.1 µM] | -9% | 9 | ·
CCOC(=O)CNS(=O)(=O)c1cc(-c2nnc(Nc3cccc(O)c3)c3ccccc23)ccc1C | -20%[46.1 µM] | · | · | 12% | 12 | ·
COCCN1CCn2c(nc3cc(NC(=O)c4cccs4)ccc32)C1 | ? | -12% | 13% | · | 68 | 3%
CCOC(=O)c1ccc(NC(=O)CC2Nc3cc(C)c(C)cc3NC2=O)cc1 (stereo not drawn) | -5%[46.1 µM] | · | 1%[46.1 µM] | 0% | -15 | ·
COCc1ccc(CN2CCCC(C(=O)Nc3ccc(-c4cccc(OC)c4)cc3)C2)o1 (stereo not drawn) | · | 10µM* | · | -16% | ? | ?
Cc1[nH]n(-c2ccccc2)c(=O)c1N=Nc1ccccc1C(=O)O | · | -11% | · | 39% | -14 | 1%
Cc1ccc(S(=O)(=O)N2CCN(c3nc(CN4CCCC4)nc4sc(C)c(C)c34)CC2)cc1 | · | ? | · | -22% | 0 | -2%
CCCc1cc(=O)[nH]c2nnc(SCC(=O)Nc3ccc(OC)cc3)n12 | 22%[46.1 µM] | · | · | 4% | -27 | ·
Cc1cccc(N2CCN(C(=O)CC(NC(=O)c3ccccc3Cl)c3ccccc3)CC2)c1C (stereo not drawn) | ? | -1% | 12µM* | -10% | ? | -19%
CCOc1ccccc1Nc1cc(C)nc2ccccc12 | · | · | · | -19% | -62* | ·
COc1cccc(-c2sc3ccc(OC)cc3c2-c2ccc(OC)cc2F)c1 | · | -7% | · | 30% | 1 | -6%
O=C(Nc1ccc([N+](=O)[O-])cc1)c1cncc(Br)c1 | · | -8% | · | 8% | -85* | -2%
CCc1nc2ccc(C(=O)O)cc2nc1CC | 15µM* | -2% | 2µM* | ? | -14 | 5%
Cc1ccc(Cn2c(SCC(=O)N3CC(=O)Nc4ccccc43)nc3ccccc3c2=O)cc1 | ? | 10µM* | ? | -18% | -76* | 13%
O=C1CC(O)C(Cc2ccccc2)N1 (stereo not drawn) | · | · | · | · | -2 | ·
